According to PubChem BioAssay AID1159580 (chemical genetic matrix, 2015):
Among all 5,500 compounds or so, about 2,000 (36%) were called active. Not shown: some 18% with an inconclusive outcome. This is one part of the list. Values without a mark were called inactive. No stated cut-off is given here; in the data, active means normalized growth mostly below about 0.91 (no sharp cut-off); inconclusive means no clear call, values can overlap the other calls; inactive means mostly above about 0.92.

Experiment: chemical genetic growth profiling, strain panel (AID 1159580);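 further: tested at 20 µM; growth read once vehicle control cultures reached saturation at 30 °C; 1 = growth at the plate median or of vehicle wells; lower values mean less growth of the strain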
Settings: S. cerevisiae deletion strains, growth OD

For `Cc1c(C)c(C)c(C(O)c2ccccc2)c(C)c1C` (stereo unspecified), which normalized growth (locus YAR019C, strain CDC15, hits give low values) is on record?
The normalized growth was 1.

What about the normalized growth (locus YBL105C, strain PKC1, hits give low values) of the same molecule?
The normalized growth was 1.01.

What about the normalized growth (locus YBR135W, strain CKS1, hits give low values) of the same molecule?
Its normalized growth is 1.

What about the normalized growth (locus YBR136W, strain MEC1, hits give low values) of the same molecule?
Its normalized growth is 1.

And the normalized growth (locus YBR160W, strain CDC28, hits give low values)?
The normalized growth was 1.01.

And the normalized growth (locus YDL017W, strain CDC7, hits give low values)?
The normalized growth was 1.01.

What about the normalized growth (locus YDL028C, strain MPS1, hits give low values) of the same molecule?
The normalized growth was 1.

What about the normalized growth (locus YDL101C, strain DUN1, hits give low values) of the same molecule?
Its normalized growth is 0.998.

And the normalized growth (locus YDL108W, strain KIN28, hits give low values)?
Its normalized growth is 1.01.

And the normalized growth (locus YDL132W, strain cdc53, hits give low values)?
Its normalized growth is 0.998.

And the normalized growth (locus YDL214C, strain PRR2, hits give low values)?
The normalized growth was 0.858.

What about the normalized growth (locus YDR052C, strain DBF4, hits give low values) of the same molecule?
The normalized growth was 0.989.

And the normalized growth (locus YDR054C, strain cdc34, hits give low values)?
Its normalized growth is 0.991.

What about the normalized growth (locus YDR226W, strain ADK1, hits give low values) of the same molecule?
The normalized growth was 0.993.

And the normalized growth (locus YDR477W, strain SNF1, hits give low values)?
The normalized growth was 0.846.

And the normalized growth (locus YER123W, strain YCK3, hits give low values)?
Its normalized growth is 0.786.

What about the normalized growth (locus YER133W, strain GLC7, hits give low values) of the same molecule?
The normalized growth was 0.843.

And the normalized growth (locus YFL009W, strain cdc4, hits give low values)?
The normalized growth was 0.994.

What about the normalized growth (locus YFL029C, strain CAK1, hits give low values) of the same molecule?
The normalized growth was 1.

And the normalized growth (locus YFR003C, strain YPI1, hits give low values)?
Its normalized growth is 1.

And the normalized growth (locus YFR019W, strain FAB1, hits give low values)?
Its normalized growth is 0.868.

And the normalized growth (locus YFR028C, strain CDC14, hits give low values)?
Its normalized growth is 0.997.

What about the normalized growth (locus YGR040W, strain KSS1, hits give low values) of the same molecule?
The normalized growth was 0.862.

What about the normalized growth (locus YGR052W, strain FMP48, hits give low values) of the same molecule?
Its normalized growth is 0.75.

And the normalized growth (locus YGR092W, strain DBF2, hits give low values)?
The normalized growth was 0.703.

What about the normalized growth (locus YHR030C, strain SLT2, hits give low values) of the same molecule?
The normalized growth was 0.442 (active).

And the normalized growth (locus YHR079C, strain IRE1, hits give low values)?
Its normalized growth is 0.742.

What about the normalized growth (locus YHR082C, strain KSP1, hits give low values) of the same molecule?
The normalized growth was 0.779.

What about the normalized growth (locus YHR205W, strain SCH9, hits give low values) of the same molecule?
Its normalized growth is 0.775.

And the normalized growth (locus YIL147C, strain SLN1, hits give low values)?
The normalized growth was 1.01.

And the normalized growth (locus YJL095W, strain BCK1, hits give low values)?
Its normalized growth is 0.602.

What about the normalized growth (locus YJL128C, strain PBS2, hits give low values) of the same molecule?
The normalized growth was 0.914.

What about the normalized growth (locus YJL157C, strain FAR1, hits give low values) of the same molecule?
The normalized growth was 0.884.

What about the normalized growth (locus YJR016C, strain ILV3, hits give low values) of the same molecule?
The normalized growth was 1.

And the normalized growth (locus YJR066W, strain TOR1 (second series), hits give low values)?
The normalized growth was 0.84.

What about the normalized growth (locus YJR066W, strain TOR1, hits give low values) of the same molecule?
Its normalized growth is 0.817.

What about the normalized growth (locus YKL048C, strain ELM1, hits give low values) of the same molecule?
Its normalized growth is 0.867.

And the normalized growth (locus YKL067W, strain YNK1, hits give low values)?
The normalized growth was 0.873.

What about the normalized growth (locus YKL101W, strain HSL1, hits give low values) of the same molecule?
Its normalized growth is 0.781.

What about the normalized growth (locus YKL193C, strain SDS22, hits give low values) of the same molecule?
Its normalized growth is 1.

What about the normalized growth (locus YKL203C, strain TOR2, hits give low values) of the same molecule?
Its normalized growth is 0.894.

What about the normalized growth (locus YLR113W, strain HOG1, hits give low values) of the same molecule?
Its normalized growth is 0.609 (active).

What about the normalized growth (locus YLR133W, strain CKI1, hits give low values) of the same molecule?
Its normalized growth is 0.873.

What about the normalized growth (locus YLR403W, strain SFP1, hits give low values) of the same molecule?
The normalized growth was 0.847.

And the normalized growth (locus YML070W, strain DAK1, hits give low values)?
Its normalized growth is 0.75.

And the normalized growth (locus YMR001C, strain CDC5, hits give low values)?
Its normalized growth is 1.

What about the normalized growth (locus YMR205C, strain PFK2 (second series), hits give low values) of the same molecule?
Its normalized growth is 0.849.

And the normalized growth (locus YMR277W, strain FCP1, hits give low values)?
The normalized growth was 1.

And the normalized growth (locus YNL006W, strain LST8, hits give low values)?
The normalized growth was 1.01.

What about the normalized growth (locus YNL020C, strain ARK1, hits give low values) of the same molecule?
The normalized growth was 0.852.

And the normalized growth (locus YNL161W, strain CBK1, hits give low values)?
Its normalized growth is 1.

What about the normalized growth (locus YNL183C, strain NPR1, hits give low values) of the same molecule?
Its normalized growth is 0.696.

And the normalized growth (locus YNL207W, strain RIO2, hits give low values)?
The normalized growth was 1.

What about the normalized growth (locus YNL222W, strain SSU72, hits give low values) of the same molecule?
The normalized growth was 0.999.

What about the normalized growth (locus YNL307C, strain MCK1 (second series), hits give low values) of the same molecule?
Its normalized growth is 0.785.

What about the normalized growth (locus YOL078W, strain AVO1, hits give low values) of the same molecule?
The normalized growth was 1.

What about the normalized growth (locus YOL136C, strain PFK27, hits give low values) of the same molecule?
The normalized growth was 0.84.

What about the normalized growth (locus YOR061W, strain CKA2, hits give low values) of the same molecule?
Its normalized growth is 0.844.

What about the normalized growth (locus YOR119C, strain RIO1, hits give low values) of the same molecule?
Its normalized growth is 0.915.

And the normalized growth (locus YOR231W, strain MKK1, hits give low values)?
Its normalized growth is 0.785.

And the normalized growth (locus YOR329C, strain SCD5, hits give low values)?
The normalized growth was 1.

And the normalized growth (locus YPL031C, strain PHO85, hits give low values)?
The normalized growth was 0.806.

What about the normalized growth (locus YPL153C, strain RAD53, hits give low values) of the same molecule?
Its normalized growth is 0.783.

And the normalized growth (locus YPL204W, strain HRR25, hits give low values)?
Its normalized growth is 0.777.

And the normalized growth (locus YPL209C, strain IPL1, hits give low values)?
Its normalized growth is 1.

And the normalized growth (locus YPL256C, strain CLN2, hits give low values)?
Its normalized growth is 0.67 (active).

And the normalized growth (locus YPR025C, strain CCL1, hits give low values)?
Its normalized growth is 1.01.

What about the normalized growth (locus YPR106W, strain ISR1, hits give low values) of the same molecule?
Its normalized growth is 0.977.

What about the normalized growth (locus YPR111W, strain DBF20, hits give low values) of the same molecule?
Its normalized growth is 0.967.

What about the normalized growth (strain NNK1, hits give low values) of the same molecule?
The normalized growth was 0.972.

What about the normalized growth (strain TSCII, hits give low values) of the same molecule?
Its normalized growth is 1.
